Assay results as given in the supplement of paper PMC12669032.

Tests used:
Experiment in all cases: growth AUC relative to DMSO control (median of replicates) (fraction); higher = more growth (less inhibition), active = hit call of the paper
Details in all cases: 20 µM; 24 h;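 active = AUC reduced over 20% with Padj below 0.05 in at least 2 of 3 replicates; inactive = otherwise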
[1] = tested on: Coprococcus comes
Outline: (§1)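 Starting at OD600 0.05, gut bacterial monocultures in mGAM were grown anaerobically at 37 °C with 20 µM compound (1% DMSO) under pierced gas-permeable seals. OD600 was read every hour for 24 h, and the lowest OD of each curve was set to 0. Area under the growth curve was normalised to the plate median of solvent-only wells, or to row and column medians on the industrial chemical plate, and the median of three biological replicates grown on separate days is given.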

[2] = tested on: Escherichia coli ED1a
Outline: as §1

[3] = tested on: Escherichia coli IAI1
Outline: as §1

[4] = tested on: Eubacterium rectale
Outline: as §1

[5] = tested on: Fusobacterium nucleatum subsp. animalis
Outline: as §1

[6] = tested on: Lactobacillus gasseri
Outline: as §1

[7] = tested on: Lactobacillus paracasei
Outline: as §1

[8] = tested on: Odoribacter splanchnicus
Outline: as §1

[9] = tested on: Parabacteroides distasonis
Outline: as §1

[10] = tested on: Parabacteroides merdae
Outline: as §1

[11] = tested on: Roseburia intestinalis
Outline: as §1

[12] = tested on: Streptococcus salivarius
Outline: as §1

SMILES | growth AUC [1] | growth AUC [2] | growth AUC [3] | growth AUC [4] | growth AUC [5] | growth AUC [6] | growth AUC [7] | growth AUC [8] | growth AUC [9] | growth AUC [10] | growth AUC [11] | growth AUC [12]
COc1cc(OC)nc(NC(=O)NS(=O)(=O)c2c(-c3nnn(C)n3)cnn2C)n1 | 1.01 (inactive) | 1.01 (inactive) | 0.988 (inactive) | 1.1 (inactive) | 1.02 (inactive) | 0.873 (inactive) | 1.04 (inactive) | 1.03 (inactive) | 0.845 (inactive) | 1.03 (inactive) | 0.948 (inactive) | 0.953 (inactive)
COC(=O)C(C)Oc1ccc(Cl)cc1Cl (stereo unspecified) | 1.01 (inactive) | 1.01 (inactive) | 0.988 (inactive) | 1.14 (inactive) | 0.95 (inactive) | 0.991 (inactive) | 1.01 (inactive) | 1.11 (inactive) | 0.996 (inactive) | 1.01 (inactive) | 0.979 (inactive) | 0.991 (inactive)
Cc1cccc(C)c1O | 1 (inactive) | 1.04 (inactive) | 1 (inactive) | 0.923 (inactive) | 0.993 (inactive) | 1.06 (inactive) | 0.978 (inactive) | 0.943 (inactive) | 0.995 (inactive) | 0.995 (inactive) | 0.942 (inactive) | 0.968 (inactive)
CNC(=O)Sc1ccc(OS(C)(=O)=O)cc1 | 1.02 (inactive) | 1.01 (inactive) | 1.02 (inactive) | 1.54 (inactive) | 1.09 (inactive) | 0.933 (inactive) | 0.953 (inactive) | 0.864 (inactive) | 0.817 (inactive) | 0.938 (inactive) | 0.992 (inactive) | 0.937 (inactive)
CCNc1nc(N)[nH]c(=O)n1 | 1.02 (inactive) | 0.991 (inactive) | 1 (inactive) | 0.995 (inactive) | 0.953 (inactive) | 1.01 (inactive) | 1.02 (inactive) | 1.01 (inactive) | 1.04 (inactive) | 0.995 (inactive) | 1.06 (inactive) | 0.978 (inactive)
CC(C)CNC(=O)N1CCNC1=O | 1.01 (inactive) | 1.02 (inactive) | 1.02 (inactive) | 1.02 (inactive) | 1.07 (inactive) | 1.05 (inactive) | 1.04 (inactive) | 1.06 (inactive) | 0.956 (inactive) | 1.01 (inactive) | 1.1 (inactive) | 0.995 (inactive)
c1ccc2cc3c(ccc4ccccc43)cc2c1 | 1 (inactive) | 0.999 (inactive) | 0.994 (inactive) | 1.08 (inactive) | 1.01 (inactive) | 0.969 (inactive) | 1 (inactive) | 0.992 (inactive) | 0.961 (inactive) | 0.995 (inactive) | 1.01 (inactive) | 0.962 (inactive)
O.O=C(Nc1ccc(Cl)c(Cl)c1)Nc1cc(Cl)ccc1Oc1ccc(Cl)cc1S(=O)(=O)[O-].[Na+] | 0.823 (inactive) | 1.06 (inactive) | 1.03 (inactive) | 0.886 (inactive) | 0.691 (inactive) | 0.0949 (active) | 0.906 (inactive) | 0.0102 (active) | 0.494 (active) | 0.861 (inactive) | 0.792 (active) | 0.478 (active)
CC[N+](CC)(CC(=O)Nc1c(C)cccc1C)Cc1ccccc1.O=C([O-])c1ccccc1 | 1.04 (inactive) | 1.01 (inactive) | 1.04 (inactive) | 1.14 (inactive) | 1.02 (inactive) | 0.967 (inactive) | 1.05 (inactive) | 0.995 (inactive) | 1.06 (inactive) | 1.05 (inactive) | 1.02 (inactive) | 1.01 (inactive)
CCCC(C)(C)C(=O)Nc1ccc(Cl)cc1 | 0.978 (inactive) | 0.973 (inactive) | 1.01 (inactive) | 0.958 (inactive) | 0.938 (inactive) | 1.1 (inactive) | 0.989 (inactive) | 0.958 (inactive) | 0.928 (inactive) | 0.949 (inactive) | 0.945 (inactive) | 0.963 (inactive)
O=C(O)[C@@H](S)[C@@H](S)C(=O)O | 1.03 (inactive) | 1.02 (inactive) | 1.03 (inactive) | 1.18 (inactive) | 1.05 (inactive) | 0.993 (inactive) | 1.02 (inactive) | 0.985 (inactive) | 1.04 (inactive) | 1.04 (inactive) | 1 (inactive) | 0.997 (inactive)
O=C(O)Cc1c(Cl)ccc(Cl)c1Cl | 0.959 (inactive) | 0.947 (inactive) | 0.999 (inactive) | 0.96 (inactive) | 0.928 (inactive) | 1.06 (inactive) | 1.03 (inactive) | 0.946 (inactive) | 1.05 (inactive) | 1.01 (inactive) | 0.979 (inactive) | 1.01 (inactive)
COC(=O)c1ccc(CNS(C)(=O)=O)cc1S(=O)(=O)NC(=O)Nc1nc(OC)cc(OC)n1 | 1.04 (inactive) | 1.02 (inactive) | 1.01 (inactive) | 1.01 (inactive) | 0.977 (inactive) | 0.961 (inactive) | 0.925 (inactive) | 1.07 (inactive) | 1.03 (inactive) | 1.02 (inactive) | 0.973 (inactive) | 1.07 (inactive)
COc1ccc(Cl)c(Cl)c1Cl | 0.994 (inactive) | 0.983 (inactive) | 1.02 (inactive) | 0.966 (inactive) | 0.982 (inactive) | 1.01 (inactive) | 0.993 (inactive) | 1.01 (inactive) | 1.04 (inactive) | 0.961 (inactive) | 0.999 (inactive) | 1.06 (inactive)
CCCOC(=O)NCCCN(C)C | 0.979 (inactive) | 1.02 (inactive) | 0.979 (inactive) | 0.952 (inactive) | 0.984 (inactive) | 0.951 (inactive) | 1.04 (inactive) | 1.01 (inactive) | 0.989 (inactive) | 0.977 (inactive) | 1.02 (inactive) | 0.967 (inactive)
CN(C)C(=O)Nc1ccc(Cl)c(Cl)c1 | 1.02 (inactive) | 0.985 (inactive) | 0.963 (inactive) | 0.978 (inactive) | 1.02 (inactive) | 0.968 (inactive) | 0.971 (inactive) | 0.888 (inactive) | 1.09 (inactive) | 0.907 (inactive) | 1.03 (inactive) | 1.01 (inactive)
CCCCC(CC)COC(=O)COc1ccc(Cl)cc1C (stereo unspecified) | 1.03 (inactive) | 0.981 (inactive) | 1.01 (inactive) | 1.05 (inactive) | 0.989 (inactive) | 0.828 (inactive) | 0.962 (inactive) | 0.934 (inactive) | 0.923 (inactive) | 0.937 (inactive) | 0.93 (inactive) | 0.978 (inactive)
CCOC(=O)Nc1cccc(OC(=O)Nc2cccc(C)c2)c1 | 0.963 (inactive) | 0.94 (inactive) | 0.953 (inactive) | 1.01 (inactive) | 0.974 (inactive) | 0.896 (inactive) | 1.01 (inactive) | 1.08 (inactive) | 0.913 (inactive) | 0.932 (inactive) | 0.912 (inactive) | 0.971 (inactive)
CC(C)(c1cc(Br)c(O)c(Br)c1)c1cc(Br)c(O)c(Br)c1 | 0.41 (active) | 1.04 (inactive) | 0.997 (inactive) | 0.0259 (active) | 0.465 (active) | 0.136 (active) | 0.0653 (active) | 0.0465 (active) | 0.0802 (active) | 0.151 (active) | 0.0954 (active) | 0.144 (active)
ClC(COCC(Cl)C(Cl)(Cl)Cl)C(Cl)(Cl)Cl (stereo unspecified) | 0.976 (inactive) | 1.01 (inactive) | 0.983 (inactive) | 0.92 (inactive) | 0.992 (inactive) | 1.11 (inactive) | 1.08 (inactive) | 0.971 (inactive) | 0.98 (inactive) | 0.932 (inactive) | 1.01 (inactive) | 1.02 (inactive)
CC1=C(c2ccccc2)C(=O)N(C(C)(C)c2cc(Cl)cc(Cl)c2)CO1 | 0.972 (inactive) | 1.01 (inactive) | 0.987 (inactive) | 0.982 (inactive) | 0.935 (inactive) | 1.01 (inactive) | 1.04 (inactive) | 0.972 (inactive) | 0.732 (active) | 0.811 (inactive) | 1.03 (inactive) | 0.979 (inactive)
Oc1ccc2ccccc2c1N=Nc1ccccc1 | 0.858 (inactive) | 1.01 (inactive) | 1.01 (inactive) | 0.983 (inactive) | 1 (inactive) | 0.973 (inactive) | 0.733 (active) | 1.04 (inactive) | 0.905 (inactive) | 1.05 (inactive) | 1.13 (inactive) | 0.914 (inactive)
CCOc1ccc(C2(C(=O)OC(C#N)c3cccc(Oc4ccccc4)c3)CC2(Cl)Cl)cc1 (stereo unspecified) | 1.03 (inactive) | 1.01 (inactive) | 0.981 (inactive) | 1.06 (inactive) | 1.07 (inactive) | 0.848 (inactive) | 1 (inactive) | 1.03 (inactive) | 0.93 (inactive) | 0.943 (inactive) | 0.951 (inactive) | 0.891 (inactive)
